The source made the active and inactive calls. Unless noted, how the calls were made is not given here.

Drawing on PubChem BioAssay, this text covers composite z-score and z-score for 13 compounds.

The subject of test [1] is Wnt5a (protein binding on small-molecule microarray). Kind of test: small molecules binding Wnt5a protein – biophysical, small-molecule microarray, 635/667 nm fluorescence, primary screen (AID 1142).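 Further: fluorescence read at 667 nm with signal to noise per printed feature.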 The conditions noted are these: 635 nm fluorescence, higher = more signal.
Test [2] can be described thus: ATP-based viability of Huh7 replicon cells – cell-based, CellTiter-Glo luminescence, basal, 48 h, cytotoxicity control for HCV replication inhibitor project, primary screen (AID 1143).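 Further: Huh7 hepatoma cells carrying a hepatitis C replication reporter with no stimulus; test concentration not given here.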 The conditions noted are these: higher = more signal, called active from +8 up or from −8 down. A general note: Replicon systems follow genome replication, usually without infectious particles.

Test [3] can be described thus: Pseudomonas biofilm growth suppression – PAO1 strain, BacTiter-Glo luminescence, LB-PBS, primary screen (AID 1144). The note with it: P. aeruginosa PAO1 biofilm, 12 h, higher = more signal.
The nature of test [4]: basal CRE-LacZ reporter activity in PC12 – cell-based, unstimulated, primary screen (AID 1145). The conditions noted are these: no forskolin, luminescence, 4.5 h, higher = more signal, called active from +8 up or from −8 down.
The nature of test [5]: forskolin-driven CRE-LacZ activity in PC12 – cell-based, CRE-LacZ reporter, forskolin-stimulated, primary screen (AID 1146).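 Further: PC12 cells with 6xCRE LacZ reporter stimulated by forskolin 10 µM; beta-galactosidase reporter signal reflecting CREB driven transcription.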 The conditions noted are these: luminescence, 4.5 h, higher = more signal, called active from +8 up or from −8 down.
Test [6] has as its target Streptavidin (Streptomyces avidinii) (UniProt P22629). Description: compounds binding control protein streptavidin – biophysical, small-molecule microarray, 635/667 nm fluorescence, artefact control for SMM compound annotation, primary screen (AID 1147).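 Further: signal reflects streptavidin binding to arrayed compounds as a control protein.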 The note with it: higher = more signal.
The nature of test [7]: probe aInhba binding on compound microarray – biochemical, small-molecule microarray, 635/667 nm fluorescence, primary screen (AID 1148).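 Further: score merges 667nm spot fluorescence with signal-to-noise for antibody binding to printed compounds.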 The note with it: higher = more signal.
Test [8] deals with Torsin-1A (Homo sapiens) (UniProt O14656). Description: TOR1A wild-type binding on microarray – cell lysate, small-molecule microarray, lysate, 635/667 nm, primary screen (AID 1149). The note with it: COS7 hTOR1A-WT lysate, 635 nm fluorescence, higher = more signal.
Torsin-1A (Homo sapiens), sequence (O14656 whole entry, looked up): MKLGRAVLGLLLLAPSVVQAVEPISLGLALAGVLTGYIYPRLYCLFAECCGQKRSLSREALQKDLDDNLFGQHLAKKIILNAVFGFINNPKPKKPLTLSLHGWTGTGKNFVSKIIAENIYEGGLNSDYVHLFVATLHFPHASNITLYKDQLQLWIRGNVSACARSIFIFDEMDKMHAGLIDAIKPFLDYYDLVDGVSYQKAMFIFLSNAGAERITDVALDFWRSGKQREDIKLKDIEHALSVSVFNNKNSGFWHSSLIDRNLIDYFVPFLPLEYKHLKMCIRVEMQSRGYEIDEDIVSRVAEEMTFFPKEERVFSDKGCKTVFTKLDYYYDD
Test [9] has the same target. Kind of test: torsin A mutant lysate binding on microarrays – cell lysate, small-molecule microarray, COS7 lysate, 635/667 nm fluorescence, primary screen (AID 1150).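 Further: score pools 667 nm emission and signal to noise measuring lysate protein binding.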 The note with it: COS7 hTOR1A mutant lysate, 635 nm fluorescence, higher = more signal.
Test [10] has as its system Sonic hedgehog protein (Shh). Description: Sonic hedgehog microarray binding compounds – biochemical, small-molecule microarray, 635/667 nm fluorescence, primary screen (AID 1151).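 Further: Shh protein binding to compounds spotted on small-molecule microarray slides; score combines spot fluorescence intensity with signal-to-noise across triplicate slides.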 The conditions noted are these: 635 nm fluorescence, higher = more signal.

Streptavidin (Streptomyces avidinii), sequence (P22629 whole entry, looked up): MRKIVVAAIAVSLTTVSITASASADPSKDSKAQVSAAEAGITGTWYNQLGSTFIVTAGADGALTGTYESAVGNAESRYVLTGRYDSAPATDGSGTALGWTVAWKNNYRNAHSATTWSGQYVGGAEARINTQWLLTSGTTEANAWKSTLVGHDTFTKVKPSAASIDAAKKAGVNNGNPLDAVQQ

On to `CCCC=C(CCC)[C@@H](NS(=O)(=O)c1ccc(C(F)(F)F)cc1)c1ccccc1`, for which the composite z-score in [1] is 0.001; in test [6], 0.578; in [7], 0.156; with Torsin-1A (Homo sapiens) [8] it was -0.0214; with Torsin-1A (Homo sapiens) [9], -0.0562; in [10] it was 0.108. Also, the z-score in test [2] is -1.09 (inactive); in test [3] it was -0.869 (inactive); in test [4], -0.565 (inactive); in [5], 1.32 (inactive).

Regarding `C=CC[C@@H](OC(=O)Nc1ccc(OC)cc1)c1ccc(O)c(F)c1`, the composite z-score in test [1] is -0.115; in test [6], -0.716; in test [7] it was -0.106; with Torsin-1A (Homo sapiens) [8] it was -0.0579; with Torsin-1A (Homo sapiens) [9], 0.327; in [10], 0.174. Moreover, the z-score in test [2] was -4.67 (inactive); in test [3] it was -0.933 (inactive); in test [4], 2.26 (inactive); in [5], 10.1 (active).

With `NCCCCCNC(=O)[C@H]1C[C@H]2C(=O)N3CCC[C@H]3C(=O)N2[C@H]1c1cccc(OCCO)c1`, the composite z-score in test [1] was 0.444; in test [6], 0.812; in test [7] it was 0.0792; in the test with Torsin-1A (Homo sapiens) [8], 1.05; with Torsin-1A (Homo sapiens) [9], 0.264; in test [10], 0.148. Further, the z-score in test [2] was -0.0422 (inactive); in test [3] it was 0.294 (inactive); in test [4] it was 0.143 (inactive); in test [5] it was -0.0024 (inactive).

On to `CS(=O)(=O)CCOC(=O)C1=CC(CCCO)=CC(c2ccc(CN3CCCC3)cc2)N(Cc2sc3ccccc3c2Cl)C=C1C(=O)OCCS(C)(=O)=O` (stereo not given), for which the composite z-score in [1] worked out at 0.689; in test [6], 2.48; in test [7] it was 0.794; with Torsin-1A (Homo sapiens) [8], 1.4; in the test with Torsin-1A (Homo sapiens) [9], 2.18; in [10], 1.18. Besides, the z-score in test [2] is -1.29 (inactive); in test [3], 1.13 (inactive); in test [4] it was 2.08 (inactive); in [5] it was 0.274 (inactive).

As to `C=C(COC)C(=O)CC[C@@H](OC(C)=O)c1cccc(OCCO)c1`, the composite z-score in test [1] is -0.124; in [6] it was -1.07; in test [7] it was -0.128; with Torsin-1A (Homo sapiens) [8], 0.672; in the test with Torsin-1A (Homo sapiens) [9] it was -0.708; in test [10] it was 0.358. The z-score in test [2] is -0.3 (inactive); in [3], 0.423 (inactive); in test [4], 3.3 (inactive); in test [5], 2.95 (inactive).

On to `NC(=O)NCC#Cc1ccc2c(c1)[C@]1(C(=O)N2)[C@H](c2ccccc2OCCO)N2[C@H](c3ccccc3)[C@H](c3ccccc3)OC(=O)[C@H]2[C@@H]1C(=O)O`, for which the composite z-score was -0.163 in [1]; 0.333 in [6]; 0.121 in test [7]; -0.689 with Torsin-1A (Homo sapiens) [8]; 0.28 in the test with Torsin-1A (Homo sapiens) [9]; 0.028 in test [10]. Also, the z-score in test [2] is -1.22 (inactive); in test [3] it was -1.19 (inactive); in [4], 0.595 (inactive); in test [5] it was 1.36 (inactive).

For the compound `COCCOC(=O)N1C(=O)[C@@]2(c3cc(C#CCCO)ccc31)[C@H](c1ccc(OCCO)cc1)N1[C@H](c3ccccc3)[C@H](c3ccccc3)OC(=O)[C@H]1[C@@H]2C(=O)Nc1nc2ccccc2s1`, the composite z-score in test [1] is 0.508; in test [6], 1.13; in test [7], 0.358; with Torsin-1A (Homo sapiens) [8], 0.266; with Torsin-1A (Homo sapiens) [9], 0.0474; in [10], 1.97. The z-score in [2] was -0.218 (inactive); in test [3], 0.56 (inactive); in [4], -0.618 (inactive); in [5], -0.267 (inactive).

As to `C=CCNC(=O)[C@H]1[C@@H]2C(=O)O[C@@H](c3ccccc3)[C@@H](c3ccccc3)N2[C@@H](c2ccccc2OCCO)[C@]12C(=O)N(C(=O)OCCOC)c1ccc(C#CC3(O)CCCCCC3)cc12`, the composite z-score is 0.358 in [1]; -0.139 in test [6]; 0.0566 in [7]; 0.216 with Torsin-1A (Homo sapiens) [8]; 0.647 with Torsin-1A (Homo sapiens) [9]; 1.57 in test [10]. For the same compound, the z-score in [2] is -5.57 (inactive); in test [3] it was -0.717 (inactive); in test [4], -0.258 (inactive); in test [5], 0.347 (inactive).

For `Cc1ccc(NN2C(C(O)c3c(F)cccc3Cl)C=CC3C(=O)N(C4CCCCC4)C(=O)C32)cc1` (stereo not given), the composite z-score in [1] was 0.361; in test [6], 1.75; in test [7], -0.0675; with Torsin-1A (Homo sapiens) [8], 0.0334; with Torsin-1A (Homo sapiens) [9] it was 0.448; in test [10] it was -0.216. For the same compound, the z-score was -3.26 (inactive) in test [2], -0.933 (inactive) in test [3], -0.0787 (inactive) in test [4] and 0.355 (inactive) in [5].

As for `Cc1ccc(S[C@]2(C(=O)NCC(F)(F)F)CC(=O)N(Cc3cc(C(F)(F)F)cc(C(F)(F)F)c3)[C@@H]2c2ccc(CO)cc2I)cc1`, the composite z-score in [1] is -0.676; in [6] it was -0.978; in [7], -0.153; with Torsin-1A (Homo sapiens) [8], -0.877; in the test with Torsin-1A (Homo sapiens) [9] it was -0.902; in test [10], -0.58. Also, the z-score in test [2] is -3.02 (inactive); in test [3], -1.29 (inactive); in test [4], -0.529 (inactive); in test [5] it was 0.423 (inactive).

Consider `CCOC(=O)C[C@H]1[C@H](OC(=O)c2ccccc2-c2ccccc2)[C@@H](NC(=O)c2ccc3ccccc3n2)c2cc(OCCCO)ccc2N1C(=O)Cc1ccc(OC)cc1`, for which the composite z-score in test [1] was 0.0204; in test [6] it was -0.0997; in test [7], 0.0442; in the test with Torsin-1A (Homo sapiens) [8], 0.253; in the test with Torsin-1A (Homo sapiens) [9], 0.0746; in test [10], 0.336. Also, the z-score was -0.109 (inactive) in test [2], 0.485 (inactive) in [3], 1.03 (inactive) in [4] and 0.349 (inactive) in test [5].

Regarding `O=C1C2C=CC(C(O)C3CC=CCC3)N(Nc3ccccc3)C2C(=O)N1c1ccccc1` (stereo not given), the composite z-score in [1] was -0.0727; in test [6], 0.801; in [7], 0.292; with Torsin-1A (Homo sapiens) [8], -0.235; with Torsin-1A (Homo sapiens) [9] it was 0.687; in test [10], -0.143. Further, the z-score is -2.74 (inactive) in test [2], -0.879 (inactive) in test [3], 0.426 (inactive) in [4] and 0.305 (inactive) in test [5].

As to `CN(C)C(=O)[C@]1(Cc2ccccc2CN=[N+]=[N-])N=C(c2ccc(OCCCO)cc2)O[C@@H]1c1ccccc1`, the composite z-score in test [1] was 0.682; in test [6], 0.792; in test [7], 0.111; in the test with Torsin-1A (Homo sapiens) [8], 0.178; with Torsin-1A (Homo sapiens) [9] it was 0.729; in test [10] it was -0.18. For the same compound, the z-score in [2] was -5.61 (inactive); in [3] it was -0.528 (inactive); in [4], 0.502 (inactive); in test [5] it was -0.579 (inactive).
